# Laboratory results taken from PubChem BioAssay (NCI).
# The panel holds about 79,000 compounds, 15% with a hit somewhere; the sample as a whole holds those more often. Values without a mark were called inactive. The source made the active and inactive calls. Rule as the data show it: active = growth inhibition above about 70%; inactive = the rest.
# Experiments:
# [1] = NCI Yeast Anticancer Drug Screen. Data for the rad52 strain (AID 147);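 also: 0% = growth of vehicle-treated control cultures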; conditions: S. cerevisiae rad52 mutant growth inhibition, hits give high values
# Summary of the method: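 DNA repair-defective yeast; compound exposure; growth scored against vehicle controls.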
# [2] = NCI Yeast Anticancer Drug Screen. Data for the wt1 strain (AID 149);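 also: 0% = growth of vehicle-treated wt1 cultures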; conditions: S. cerevisiae wt1 strain (SPY 50644) growth inhibition, hits give high values
# Summary of the method: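 Each compound is tested on wt1 yeast and the loss of growth versus vehicle gives the inhibition value.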
# [3] = NCI Yeast Anticancer Drug Screen. Data for the rad50EPP+ strain (AID 151);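 also: 0% = growth of vehicle-treated control cultures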; conditions: S. cerevisiae rad50 mutant strain, hits give high values
# Summary of the method: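 rad50EPP+ yeast treated with test compounds. Readout: growth vs vehicle control.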
# [4] = NCI Yeast Anticancer Drug Screen. Data for the mgt1 strain (AID 153); conditions: S. cerevisiae mgt1 mutant growth inhibition, hits give high values
# Summary of the method: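 Growth inhibition relative to vehicle controls was scored for the mgt1 yeast strain after compound exposure.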
# [5] = NCI Yeast Anticancer Drug Screen. Data for the rad50 strain (AID 155);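 also: 0% = growth of vehicle-only cultures of the same strain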; conditions: S. cerevisiae rad50 strain growth inhibition, hits give high values
# Summary of the method: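 Vehicle-treated cultures provide the reference for the growth inhibition reported for compound-exposed, repair-deficient yeast.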
# [6] = NCI Yeast Anticancer Drug Screen. Data for the mec2-1 strain (AID 157); conditions: S. cerevisiae mec2-1 strain, hits give high values
# Summary of the method: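 Growth inhibition is read against vehicle-treated controls after compound exposure of the mec2-1 yeast strain, which is defective in DNA damage repair or cell cycle control.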
# [7] = NCI Yeast Anticancer Drug Screen. Data for the rad14 strain (AID 159);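 also: 0% = growth of vehicle-treated control cultures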; conditions: S. cerevisiae rad14 strain growth inhibition, hits give high values
# Summary of the method: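 Inhibition of growth is reported for a repair-deficient yeast mutant following compound treatment, calculated relative to cultures that received vehicle.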
# [8] = NCI Yeast Anticancer Drug Screen. Data for the sgs1 mgt1 strain (AID 161);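 also: 0% = growth of cultures given vehicle only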; conditions: S. cerevisiae sgs1 mgt1 strain, hits give high values
# Summary of the method: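 Growth of a repair-deficient yeast mutant was monitored after compound treatment and expressed as inhibition relative to vehicle-treated cultures.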
# [9] = NCI Yeast Anticancer Drug Screen. Data for the CLN2oe strain (AID 163);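 also: 0% = growth of vehicle-only control cultures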; conditions: S. cerevisiae CLN2oe strain, hits give high values
# Summary of the method: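 Compound-treated yeast; growth vs vehicle ctrl = % inhibition. Genetically altered strain (cell-cycle control).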
# [10] = NCI Yeast Anticancer Drug Screen. Data for the cln2 rad14 strain (AID 165);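 also: 0% = growth equal to vehicle treated cultures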; conditions: S. cerevisiae cln2 rad14 strain, hits give high values
# Summary of the method: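 Growth inhibition, relative to vehicle-treated controls, is the read-out. The test organism is a yeast strain with defined genetic alterations, cln2 rad14.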
# [11] = NCI Yeast Anticancer Drug Screen. Data for the bub3 strain (AID 167); conditions: S. cerevisiae bub3 mutant strain, hits give high values
# Summary of the method: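 Mutant yeast screening strain plus compound; vehicle-treated cultures serve as the 0% inhibition reference.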
# [12] = NCI Yeast Anticancer Drug Screen. Data for the wt2 strain (AID 169); conditions: S. cerevisiae wt2 strain growth inhibition, hits give high values
# Summary of the method: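 Compound exposure of yeast; growth compared with vehicle controls; inhibition reported.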
# [13] = NCI Yeast Anticancer Drug Screen. Data for the mlh1 strain (AID 171);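 also: 0% = growth of vehicle-treated control cultures of the same strain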; conditions: S. cerevisiae mlh1 strain growth inhibition, hits give high values
# Summary of the method: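 Compounds are applied to a genetically altered yeast strain, and its growth is compared with that of vehicle-treated cultures to give percent inhibition.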
# [14] = NCI Yeast Anticancer Drug Screen. Data for the sgs1 strain (AID 173);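 also: 0% = growth of vehicle-only control cultures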; conditions: S. cerevisiae sgs1 mutant, hits give high values
# Summary of the method: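 Compounds applied to genetically altered yeast; growth compared with vehicle-treated cultures to give % inhibition.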
# [15] = NCI Yeast Anticancer Drug Screen. Data for the mlh1 rad18 strain (AID 175); conditions: S. cerevisiae mlh1 rad18 strain growth inhibition, hits give high values
# Summary of the method: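 Cells of a genetically altered yeast strain, deficient in DNA damage repair, were treated with compound. Their growth was then compared with that of vehicle-treated cultures to give inhibition.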
# [16] = NCI Yeast Anticancer Drug Screen. Data for the rad18 strain (AID 177); conditions: S. cerevisiae rad18 mutant growth inhibition, hits give high values
# Summary of the method: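 Compounds are applied to a repair-deficient yeast strain, and growth is compared with that of vehicle-treated cultures to give percent inhibition.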
# [17] = at 5.0 µM (retest, dose inferred, filed as 0.5)
# [18] = at 50.0 µM (retest, dose inferred, filed as 5.0)
smiles,measurement,setting,value
Cc1cc(N=Nc2ccc(S(=O)(=O)[O-])cc2)cc(C(=O)[O-])c1[O-].NC1CCCCC1N.[Na+].[Pt+4],growth inhibition,[1]; at 1.2 µM,6%
same,growth inhibition,[1]; at 3.7 µM,33%
same,growth inhibition,[1]; at 11.0 µM,99% (active)
same,growth inhibition,[1]; at 33.0 µM,98% (active)
same,growth inhibition,[1]; at 100.0 µM,98% (active)
same,growth inhibition,[2]; at 1.2 µM,3%
same,growth inhibition,[2]; at 3.7 µM,44%
same,growth inhibition,[2]; at 11.0 µM,98% (active)
same,growth inhibition,[2]; at 33.0 µM,98% (active)
same,growth inhibition,[2]; at 100.0 µM,98% (active)
same,growth inhibition,[3]; at 1.2 µM,25%
same,growth inhibition,[3]; at 3.7 µM,95% (active)
same,growth inhibition,[3]; at 11.0 µM,99% (active)
same,growth inhibition,[3]; at 33.0 µM,99% (active)
same,growth inhibition,[3]; at 100.0 µM,98% (active)
same,growth inhibition,[4]; at 1.2 µM,34%
same,growth inhibition,[4]; at 3.7 µM,66%
same,growth inhibition,[4]; at 11.0 µM,99% (active)
same,growth inhibition,[4]; at 33.0 µM,99% (active)
same,growth inhibition,[4]; at 100.0 µM,98% (active)
same,growth inhibition,[5]; at 1.2 µM,-23%
same,growth inhibition,[5]; at 3.7 µM,84% (active)
same,growth inhibition,[5]; [17],20%
same,growth inhibition,[5]; at 11.0 µM,98% (active)
same,growth inhibition,[5]; at 33.0 µM,98% (active)
same,growth inhibition,[5]; [18],98% (active)
same,growth inhibition,[5]; at 50.0 µM,87.7% (active)
same,growth inhibition,[5]; at 100.0 µM,98% (active)
same,growth inhibition,[6]; at 1.2 µM,9%
same,growth inhibition,[6]; at 3.7 µM,77% (active)
same,growth inhibition,[6]; [17],32%
same,growth inhibition,[6]; at 11.0 µM,99% (active)
same,growth inhibition,[6]; at 33.0 µM,99% (active)
same,growth inhibition,[6]; [18],99% (active)
same,growth inhibition,[6]; at 50.0 µM,91.2% (active)
same,growth inhibition,[6]; at 100.0 µM,98% (active)
same,growth inhibition,[7]; at 1.2 µM,-4%
same,growth inhibition,[7]; at 3.7 µM,52%
same,growth inhibition,[7]; at 11.0 µM,98% (active)
same,growth inhibition,[7]; at 33.0 µM,98% (active)
same,growth inhibition,[7]; at 100.0 µM,98% (active)
same,growth inhibition,[8]; [17],68%
same,growth inhibition,[8]; [18],99% (active)
same,growth inhibition,[8]; at 50.0 µM,92% (active)
same,growth inhibition,[9]; at 1.2 µM,5%
same,growth inhibition,[9]; at 3.7 µM,21%
same,growth inhibition,[9]; at 11.0 µM,95% (active)
same,growth inhibition,[9]; at 33.0 µM,99% (active)
same,growth inhibition,[9]; at 100.0 µM,98% (active)
same,growth inhibition,[10]; [17],49%
same,growth inhibition,[10]; [18],97% (active)
same,growth inhibition,[10]; at 50.0 µM,92% (active)
same,growth inhibition,[11]; at 1.2 µM,-21%
same,growth inhibition,[11]; at 3.7 µM,40%
same,growth inhibition,[11]; [17],50%
same,growth inhibition,[11]; at 11.0 µM,99% (active)
same,growth inhibition,[11]; at 33.0 µM,98% (active)
same,growth inhibition,[11]; [18],98% (active)
same,growth inhibition,[11]; at 50.0 µM,90.2% (active)
same,growth inhibition,[11]; at 100.0 µM,98% (active)
same,growth inhibition,[12]; at 1.2 µM,-2%
same,growth inhibition,[12]; at 3.7 µM,93% (active)
same,growth inhibition,[12]; at 11.0 µM,98% (active)
same,growth inhibition,[12]; at 33.0 µM,98% (active)
same,growth inhibition,[12]; at 100.0 µM,97% (active)
same,growth inhibition,[13]; at 1.2 µM,7%
same,growth inhibition,[13]; at 3.7 µM,66%
same,growth inhibition,[13]; at 11.0 µM,99% (active)
same,growth inhibition,[13]; at 33.0 µM,99% (active)
same,growth inhibition,[13]; at 100.0 µM,98% (active)
same,growth inhibition,[14]; at 1.2 µM,21%
same,growth inhibition,[14]; at 3.7 µM,63%
same,growth inhibition,[14]; at 11.0 µM,99% (active)
same,growth inhibition,[14]; at 33.0 µM,99% (active)
same,growth inhibition,[14]; at 100.0 µM,99% (active)
same,growth inhibition,[15]; [17],33%
same,growth inhibition,[15]; [18],98% (active)
same,growth inhibition,[15]; at 50.0 µM,85.8% (active)
same,growth inhibition,[16]; at 1.2 µM,-26%
same,growth inhibition,[16]; at 3.7 µM,42%
same,growth inhibition,[16]; at 11.0 µM,97% (active)
same,growth inhibition,[16]; at 33.0 µM,98% (active)
same,growth inhibition,[16]; at 100.0 µM,98% (active)
Cc1ccc(Nc2nc3c(=O)n(C)c(=O)n(C)c3nc2Nc2ccc(C)cc2)cc1,growth inhibition,[1]; at 1.2 µM,-2%
same,growth inhibition,[1]; at 3.7 µM,2%
same,growth inhibition,[1]; at 11.0 µM,2%
same,growth inhibition,[1]; at 33.0 µM,2%
same,growth inhibition,[1]; at 100.0 µM,30%
same,growth inhibition,[2]; at 1.2 µM,0%
same,growth inhibition,[2]; at 3.7 µM,-1%
same,growth inhibition,[2]; at 11.0 µM,1%
same,growth inhibition,[2]; at 33.0 µM,-3%
same,growth inhibition,[2]; at 100.0 µM,6%
same,growth inhibition,[3]; at 1.2 µM,3%
same,growth inhibition,[3]; at 3.7 µM,-2%
same,growth inhibition,[3]; at 11.0 µM,-6%
same,growth inhibition,[3]; at 33.0 µM,-16%
same,growth inhibition,[3]; at 100.0 µM,41%
same,growth inhibition,[4]; at 1.2 µM,-2%
same,growth inhibition,[4]; at 3.7 µM,-4%
same,growth inhibition,[4]; at 11.0 µM,-4%
same,growth inhibition,[4]; at 33.0 µM,11%
same,growth inhibition,[4]; at 100.0 µM,-2%
same,growth inhibition,[5]; at 1.2 µM,-2%
same,growth inhibition,[5]; at 3.7 µM,1%
same,growth inhibition,[5]; [17],-13%
same,growth inhibition,[5]; at 11.0 µM,2%
same,growth inhibition,[5]; at 33.0 µM,0%
same,growth inhibition,[5]; [18],66%
same,growth inhibition,[5]; at 50.0 µM,92.5% (active)
same,growth inhibition,[5]; at 100.0 µM,23%
same,growth inhibition,[6]; at 1.2 µM,-2%
same,growth inhibition,[6]; at 3.7 µM,3%
same,growth inhibition,[6]; [17],-9%
same,growth inhibition,[6]; at 11.0 µM,-2%
same,growth inhibition,[6]; at 33.0 µM,-4%
same,growth inhibition,[6]; [18],22%
same,growth inhibition,[6]; at 50.0 µM,95.3% (active)
same,growth inhibition,[6]; at 100.0 µM,11%
same,growth inhibition,[7]; at 1.2 µM,0%
same,growth inhibition,[7]; at 3.7 µM,-4%
same,growth inhibition,[7]; at 11.0 µM,-1%
same,growth inhibition,[7]; at 33.0 µM,-5%
same,growth inhibition,[7]; at 100.0 µM,7%
same,growth inhibition,[8]; [17],-2%
same,growth inhibition,[8]; [18],45%
same,growth inhibition,[8]; at 50.0 µM,92.8% (active)
same,growth inhibition,[9]; at 1.2 µM,-2%
same,growth inhibition,[9]; at 3.7 µM,3%
same,growth inhibition,[9]; at 11.0 µM,-4%
same,growth inhibition,[9]; at 33.0 µM,-5%
same,growth inhibition,[9]; at 100.0 µM,-10%
same,growth inhibition,[10]; [17],-14%
same,growth inhibition,[10]; [18],11%
same,growth inhibition,[10]; at 50.0 µM,79.3% (active)
same,growth inhibition,[11]; at 1.2 µM,-3%
same,growth inhibition,[11]; at 3.7 µM,-5%
same,growth inhibition,[11]; [17],-9%
same,growth inhibition,[11]; at 11.0 µM,0%
same,growth inhibition,[11]; at 33.0 µM,-1%
same,growth inhibition,[11]; [18],16%
same,growth inhibition,[11]; at 50.0 µM,94.5% (active)
same,growth inhibition,[11]; at 100.0 µM,2%
same,growth inhibition,[12]; at 1.2 µM,0%
same,growth inhibition,[12]; at 3.7 µM,-1%
same,growth inhibition,[12]; at 11.0 µM,-1%
same,growth inhibition,[12]; at 33.0 µM,-2%
same,growth inhibition,[12]; at 100.0 µM,12%
same,growth inhibition,[13]; at 1.2 µM,0%
same,growth inhibition,[13]; at 3.7 µM,-2%
same,growth inhibition,[13]; at 11.0 µM,1%
same,growth inhibition,[13]; at 33.0 µM,-3%
same,growth inhibition,[13]; at 100.0 µM,3%
same,growth inhibition,[14]; at 1.2 µM,-3%
same,growth inhibition,[14]; at 3.7 µM,2%
same,growth inhibition,[14]; at 11.0 µM,1%
same,growth inhibition,[14]; at 33.0 µM,3%
same,growth inhibition,[14]; at 100.0 µM,20%
same,growth inhibition,[15]; [17],-14%
same,growth inhibition,[15]; [18],89% (active)
same,growth inhibition,[15]; at 50.0 µM,95.7% (active)
same,growth inhibition,[16]; at 1.2 µM,2%
same,growth inhibition,[16]; at 3.7 µM,0%
same,growth inhibition,[16]; at 11.0 µM,11%
same,growth inhibition,[16]; at 33.0 µM,4%
same,growth inhibition,[16]; at 100.0 µM,46%
